Most compounds without a hit are left out; they make up all but 6% or so of the library.
DRD3 agonist: qHTS of D3 Dopamine Receptor Agonist: qHTS | AID 652048, 2013 | hit rate 0.58% among 410,000 | D3R DiscoveRx beta-arrestin cells, luminescence, 90 min | max activation, %; in the data active = max activation above about 30%; note: 0% is about no effect
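Cells at 1500/well, incubated overnight, then treated with pinned compounds (dopamine as control) for 90 min at 37 degrees C. DiscoveRx reagent added for 30 - 60 minutes at room temperature; luminescence read.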
D3 antag: qHTS of D3 Dopamine Receptor Antagonist: qHTS. AID 652054, 2013. max response, negative = inhibition, %. D3R cells, DiscoveRx beta-arrestin luminescence, antagonist mode; hits give low values. hit rate 2.5% among 360,000; in the data active = max response below about -50%; inconclusive = no clear call, values can overlap the other calls; note: % is set by controls: 0 for no effect and ±100 for the full control effect
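Cells plated overnight at 1500 cells/well, then exposed to library compounds with dopamine controls for 90 minutes at 37 degrees C. DiscoveRx reagent added for 30–60 minutes at room temperature; luminescence read, quantitative HTS format.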
D1 agonist: Allosteric Agonists of the Human D1 Dopamine Receptor: qHTS; HEK293 T-REx D1 cells, calcium flux, agonist mode; D(1A) dopamine receptor (Homo sapiens), P21728; AID 504660, 2011; activation, % at 2 µM; hit rate 1% among 360,000; in the data active = activation above about 30%; note: 0% is about no effect
Target sequence (P21728 whole entry, looked up): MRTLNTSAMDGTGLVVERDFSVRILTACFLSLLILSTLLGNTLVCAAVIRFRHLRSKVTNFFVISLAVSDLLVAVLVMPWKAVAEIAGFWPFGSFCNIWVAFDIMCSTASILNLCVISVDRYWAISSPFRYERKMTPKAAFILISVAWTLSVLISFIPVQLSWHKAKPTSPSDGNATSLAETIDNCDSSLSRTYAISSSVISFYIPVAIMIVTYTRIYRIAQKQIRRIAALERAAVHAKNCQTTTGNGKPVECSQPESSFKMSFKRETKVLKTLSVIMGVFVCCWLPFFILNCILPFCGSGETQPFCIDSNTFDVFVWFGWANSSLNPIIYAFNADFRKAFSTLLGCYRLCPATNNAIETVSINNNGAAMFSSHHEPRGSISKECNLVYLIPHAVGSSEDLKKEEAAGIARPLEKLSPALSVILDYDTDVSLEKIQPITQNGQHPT
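Tetracycline-induced HEK293 TREx D1 cells, force-coupled to calcium signalling, were dye-loaded with a no-wash calcium kit. Compound was pin-added after a 10 s baseline. Fluorescence was read kinetically at 1 cycle/s for 180 s, with calcium rises flagged as agonism.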
D1 antag: Antagonist of Human D 1 Dopamine Receptor: qHTS; activity change, negative = inhibition, % at 10 µM; hit rate 3.2% among 360,000; AID 504652, 2011; D(1A) dopamine receptor (Homo sapiens), P21728; HEK293 TREx D1 cells, calcium flux, dopamine EC80; hits give low values; in the data active = activity change below about -30%; note: % is set by controls: 0 for no effect and ±100 for the full control effect
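Antagonism measured as reduced calcium response to an EC80 dopamine addition following 180 s compound pre-read; cells were inducible HEK293 Trex D1 plated overnight at 30 C, read kinetically at 1 cycle/sec.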
D1 potentiator: Potentiators of Human D1 Dopamine Receptor: qHTS; D(1A) dopamine receptor (Homo sapiens), P21728; HEK293 TREx D1 cells, calcium flux, dopamine EC20 potentiation; potentiation, % at 10 µM; hit rate 0.036% among 360,000; AID 504651, 2011; in the data active = potentiation above about 30%; note: 0% is about no effect
Starred values were filed as active, the others as inactive; ? = inconclusive; nt = no result given; + = active, no number.

SMILES | DRD3 agonist | D3 antag | D1 agonist | D1 antag | D1 potentiator
COc1ccc(C(=O)NC(=S)NNC(=O)c2ccccc2C)cc1 | 4.2 | 9.1 | nt | nt | nt
C=CCNc1nc(NCCOc2ccccc2Cl)c2sc(-c3ccccc3)cc2n1 | -13.3 | -66.5* | nt | nt | nt
COc1ccc(CN2CCN(Cc3ccccc3F)CC2)c(OC)c1 | -40.2 | -22.3 | 2.4 | -11.4 | -12.0
CCc1nnc(SCc2nc(-c3cccc(Cl)c3)oc2C)c2cc3sc(C)cc3n12 | -13.5 | nt | -0.4 | 6.9 | 0.9
CCCC(O)c1nc2ccccc2n1CCCOc1ccc(Cl)cc1 (stereo not drawn) | -1.2 | nt | 1.1 | 6.0 | -1.8
Cc1cnc2c3c(cc(Cl)c2c1)-c1ccccc1S(=O)(=O)N3 | nt | nt | 0.6 | -28.8 | -5.2
CCCNC(=O)OC[C@H]1O[C@H](CCO/N=C(\C)CCN2CCc3nc(-c4ccccc4)c(-c4ccccc4)cc3C2)C=C[C@@H]1Oc1ccc(OC)cc1 | nt | nt | 4.2 | -14.8 | -1.9
NC(Cc1ccc(C(F)(F)F)cc1)c1csc(Nc2nncc3ccccc23)n1 (stereo not drawn) | 1.7 | 17.3 | nt | nt | nt
COc1ccc(Cl)cc1NC(=O)CNc1ccccc1N1CCOCC1 | 2.2 | -4.2 | 2.7 | -34.9* | -6.4
CCOC(=O)N1CCC(NS(=O)(=O)c2cc3c(cc2Br)CCN3C(=O)CC)CC1 | -2.7 | -7.8 | nt | nt | nt
O=C(Nc1nnc(-c2ccccc2)o1)Nc1ccc(F)cc1F | 2.0 | -0.5 | 2.8 | -31.3* | -2.3
CC(C)OC(=O)c1ccc(NCc2cc(O)ccc2O)cc1 | -2.5 | ? | nt | nt | nt
O=C(Cn1c(-c2cccs2)cc2ccccc21)NCCCN1CCN(c2ccccc2F)CC1 | 21.2 | nt | 0.8 | -62.5* | -5.3
O=C(c1cccc(N2C(=O)c3ccccc3C2=O)c1)N1CCCCCC1 | -0.7 | 19.2 | 1.0 | -0.5 | -1.9
O=C(Cn1c(=O)c2cccn2c2ccccc21)NCc1cccc(F)c1 | -7.8 | -5.8 | 7.7 | 4.2 | 10.3
CC(C)CCNC(=S)Nc1ccc(Br)cc1 | 2.7 | 0.5 | 13.2 | -33.2* | -12.8
CCOc1ccc(C(=O)Nc2cccc(C(=O)OCc3cc(=O)n4cc(C)sc4n3)c2)cc1 | 3.3 | nt | 1.8 | 6.0 | 0.3
O=C(CN(C(=O)CNS(=O)(=O)c1ccccc1)C1CCCC1)NCC1CCCO1 (stereo not drawn) | 2.2 | -52.9* | 2.1 | -6.3 | -8.8
CCc1ccc(S(=O)(=O)Nc2ccc(N3CCN(C)CC3)cc2)cc1 | -9.2 | -82.1* | 8.8 | 0.4 | -0.7
O=C(CN1N=C(c2ccc(Cl)cc2)CCC1=O)NCc1ccc(F)cc1 | -1.7 | nt | -1.5 | 15.2 | -0.6
Cc1cc(Cl)ccc1OC(C)C(=O)NN=C1CCCCCC1 (stereo not drawn) | -3.9 | -16.8 | 0.8 | -31.3* | nt
COc1cc(Cl)c(C)cc1NC(=O)c1ccc(CN2C(=O)CCn3nc(C)cc32)cc1 | -8.0 | nt | -0.4 | -5.5 | -2.9
CCOC(=O)COc1ccc2c(=O)c(-c3ccc(OC)c(OC)c3)c(C(=O)OCC)oc2c1 | 9.9 | 5.0 | -0.6 | -45.4* | -4.8
Cc1c(/C=N\NC(=O)C2COc3ccc(C(C)(C)C)cc3O2)c2ccccc2n1C (stereo not drawn) | 58.5* | 19.4 | -1.2 | -85.7* | -11.8
Cc1ccc(Nc2nc(-c3ccc(O)c(O)c3)cs2)nc1 | 1.9 | -3.7 | 2.6 | 6.3 | -2.1
SMILES | DRD3 agonist | D3 antag | D1 agonist | D1 antag | D1 potentiator
Cc1ccc(NC2=NC3(CCCCC3)N=C(N)N2)c(C)c1 | -29.0 | -21.9 | -0.7 | -65.9* | -6.2
Cc1ccc(C)c(N2CCN(CCCNC(=O)CCC(=O)N3CCOc4ccc(Cl)cc43)CC2)c1 | nt | nt | 17.4 | -2.2 | -9.9
CCOC(=O)c1c(S(=O)(=O)N2CCC(C(=O)NCc3ccccc3Cl)CC2)c(C)n(C)c1C | 4.7 | nt | 4.6 | -7.7 | -0.8
Fc1ccccc1Nc1c2c(nc3ccccc13)CCC2 | 6.0 | nt | 2.7 | -33.5* | -5.2
O=C(Nc1cccc(F)c1)Nc1nnc([C@@H]2C[C@H](O)[C@@H](CO)O2)s1 | 4.0 | 21.5 | nt | nt | nt
Cc1ccc(CN2C(=O)c3oc4ccc(C)cc4c(=O)c3C2c2ccc(O)cc2)cc1 (stereo not drawn) | -8.7 | nt | -0.6 | -12.6 | -4.5
COc1ccc(CCNC(=O)c2cc3c(=O)oc4ccc(C)cc4c3s2)cc1OC | 5.4 | nt | 2.2 | -3.4 | 2.0
Cc1ccc(NC(=O)c2cc(S(=O)(=O)N3CCCc4ccccc43)ccc2F)cc1F | -8.0 | nt | 6.0 | -30.7* | -2.7
CCOC(=O)c1cnc2ccc(C(=O)OC)cc2c1Nc1ccc(OCc2ccccc2Cl)cc1 | -6.6 | nt | 0.9 | -2.1 | -0.2
O=S(=O)(c1ccc(Cl)cc1)c1nc(-c2cccs2)oc1SCc1ccc(F)cc1 | 3.3 | nt | 4.9 | 8.1 | -0.7
CCc1ccc(S(=O)(=O)n2c(C)nc3ccccc32)cc1 | 3.5 | 0.0 | 4.0 | -1.4 | -2.2
N#CC1=C(N)C(C#N)(C#N)[C@H](c2cccnc2)[C@H]2CN(C(=O)OCc3ccccc3)CC=C12 | -6.2 | ? | 5.6 | -1.9 | -3.4
Clc1ccc2[nH]c3c(c2c1)CNCC3 | -33.7 | -97.7* | 7.7 | -47.7* | -24.9
CN(C)CCNc1nc2sc3c(c2c(=O)n1-c1ccccc1)CCCCC3 | -21.9 | -29.4 | 4.0 | 18.0 | 0.0
O=C1NCN(c2ccccc2)C12CCN(CCCC(c1ccc(F)cc1)c1ccc(F)cc1)CC2 | -84.9 | -103.8* | 1.1 | -25.7 | -12.6
CCCN(CCC)c1nc(N)nc(-c2cc(Cl)ccc2OC)n1 | 4.3 | 7.2 | 1.8 | -75.2* | -12.1
Cc1ccc(S(=O)(=O)c2nc(NCCN(C)C)sc2Cl)cc1 | -0.8 | -67.5* | 5.5 | -37.1* | -7.8
O=C(CCc1nc2ccccc2c(=O)[nH]1)NCc1ccccn1 | -5.2 | -10.0 | 0.9 | -30.4* | -15.0
CN(C(=O)CSC1=Nc2ccccc2C2=NC(c3ccccc3)C(=O)N12)C1CCCCC1 (stereo not drawn) | -6.1 | -55.2* | 4.5 | nt | -0.3
O=C(c1ccc(Br)s1)N1CCN(C/C=C/c2ccccc2)CC1 | -49.6 | -74.8* | 4.5 | -3.9 | -8.4
CC(C)c1ccc(NC(=O)C2CCC(CNS(=O)(=O)c3ccc4c(c3)CCCC(=O)N4)CC2)cc1 (stereo not drawn) | 5.0 | nt | 3.5 | 5.6 | 4.2
Cn1cnc([N+](=O)[O-])c1Sc1ccc(C(C)(C)C)cc1 | -11.2 | ? | 35.2* | -1.0 | 2.0
Cc1ccc(NC(=O)CN(C)S(=O)(=O)c2cccs2)cc1F | 2.3 | -0.4 | 1.9 | -37.3* | -2.8

High-throughput results as filed in PubChem BioAssay.
